# Screens from PubChem BioAssay.
# SRC3 inh: inhibitors of human steroid receptor coactivator 3 (SRC3); AID 588352; inhibition, % at 3.6 µM; HEK293 GAL4-SRC3 luciferase reporter, luminescence; Q9Y6Q9; hit rate 0.17% among 360,000;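 active = inhibition above a per-campaign cutoff, the mean of all compounds plus 3 SD, cut at about 60% in these data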;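 also: 0% = DMSO-treated cells and 100% = gossypol-treated cells at 36 µM; higher means less SRC3-driven luciferase light from the GAL4 reporter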
# SRC1 inh: human NCOA1 inhibition; inhibition, % at 3.6 µM; hit rate 0.12% among 360,000; AID 588354; HEK293 GAL4-SRC1 luciferase reporter, luminescence; Q15788;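 active = inhibition above the campaign mean plus 3 SD, with each screening campaign given its own cutoff, cut at about 60% in these data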;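 also: 0% = DMSO treated cells and 100% = gossypol at 36 µM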
# NR5A2 inv ag: inverse agonists of human LRH-1 (NR5A2) | HEK293T StAR-luciferase reporter, LRH-1 transfected, 24 h | inhibition, % at 3.6 µM | hit rate 0.13% among 360,000 | AID 602396 | O00482;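 active = inhibition above the mean inhibition of all tested compounds plus 3 SD, cut at about 73% in these data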;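 also: 0% = DMSO wells and 100% = reporter-only cells lacking LRH-1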
# Gli-Sufu block: Gli-Sufu pathway antagonism; Sufu-KO-LIGHT fibroblasts, Gli luciferase reporter luminescence; inhibition, % at 5 µM; hit rate 0.74% among 340,000; AID 588413;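 active = inhibition above about 55%, limit read from the data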;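 also: 0% = DMSO-treated cells and 100% = wells with medium but no cells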
# NR2F2 inh: NR2F2 (human) inhibition, primary screen | P24468 | HEK293T NGFI-A luciferase reporter, luminescence | inhibition, % at 8.6 µM | hit rate 0.7% among 370,000 | AID 686940;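 active = inhibition above a per-plate cutoff, mean inhibition of test wells between control levels plus 3 SD, cut at about 38% in these data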;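 also: cells cotransfected with COUP-TFII expression vector driving the NGFI-A reporter; 0% = median of COUP-TF2 test wells and 100% = reporter-only cells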
# Target sequence (P24468 whole entry, looked up): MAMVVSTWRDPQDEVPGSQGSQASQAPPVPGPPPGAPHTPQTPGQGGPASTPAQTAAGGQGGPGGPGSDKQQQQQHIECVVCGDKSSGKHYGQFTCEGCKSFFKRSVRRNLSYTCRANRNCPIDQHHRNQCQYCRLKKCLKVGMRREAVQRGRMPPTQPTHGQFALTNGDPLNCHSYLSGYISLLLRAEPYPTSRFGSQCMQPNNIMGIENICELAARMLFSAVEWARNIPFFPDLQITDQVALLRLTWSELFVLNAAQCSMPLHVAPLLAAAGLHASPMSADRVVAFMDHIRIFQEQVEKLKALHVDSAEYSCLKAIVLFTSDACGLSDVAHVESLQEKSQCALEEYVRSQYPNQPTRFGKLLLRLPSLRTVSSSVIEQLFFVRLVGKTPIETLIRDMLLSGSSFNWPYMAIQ
# NCOA2 inhibitor: inhibits human steroid receptor coactivator 2; inhibition, % at 9 µM; hit rate 0.17% among 370,000; Q15596; HEK293 GAL4-SRC2 luciferase reporter, luminescence;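 active = inhibition above the mean inhibition of all tested compounds plus 3 SD, set per campaign, cut at about 52% in these data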;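 also: 0% = DMSO treated cells and 100% = cells given Gossypol at 36 µM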
# Gli antag conf: Gli-SUFU antagonism confirmation, single concentration; inhibition, % at 5 µM; Sufu-KO-LIGHT cells, Gli luciferase reporter, luminescence; AID 602428; hit rate 40% among 2,500; shares compounds with Gli-Sufu block;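 active = mean inhibition at 5 µM reaching about 45%, limit read from the data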;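 also: plate controls were DMSO-treated cells for no effect and wells lacking cells for full effect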
# SufuKO cytotox: counter-screen for Gli-SUFU antagonists: cytotoxicity. cytotoxicity, % at 5 µM. hit rate 32% among 2,500. AID 651994. Sufu-KO-LIGHT cells cytotoxicity, ATP luminescence. shares compounds with Gli-Sufu block;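 active = mean cytotoxicity at 5 µM above about 25%, limit read from the data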;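 also: cells exposed to compound overnight for roughly 16 to 18 hours; plate controls were DMSO wells with cells for no effect and medium without cells for full effect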
# Wnt3a counter: counter-screen for Gli-SUFU antagonists: Wnt3a reporter inhibition; shares compounds with Gli-Sufu block; Wnt-LIGHT cells, Wnt3a-driven luciferase reporter, luminescence; hit rate 20% among 2,500; inhibition, % at 6.25 µM; AID 651995;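 active = mean inhibition above about 25%, limit read from the data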
# VP16 Luc counter: counter-screen for COUP-TFII antagonists: inhibitors of VP16; shares compounds with NR2F2 inh; HEK293 Gal4-VP16 luciferase reporter, luminescence; inhibition, % at 8.5 µM; hit rate 25% among 2,500; AID 687007; in the data active = inhibition above about 13%
# NR2F2 inh conf: COUP-TFII (NR2F2) inhibition, confirmation assay. shares compounds with NR2F2 inh. HEK293 NGFI-A luciferase reporter, luminescence. inhibition, % at 8.5 µM. hit rate 45% among 2,500;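 active = mean inhibition over three repeats above a set limit taken from the earlier primary screen, cut at about 38% in these data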;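 also: 100% = cells given the luciferase reporter alone without the COUP-TF2 vector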
# An asterisk follows results filed as active; / = no result given. An excerpt weighted towards active compounds, which were near 1.3% of everything screened.
SMILES,SRC3 inh,SRC1 inh,NR5A2 inv ag,Gli-Sufu block,NR2F2 inh,NCOA2 inhibitor,Gli antag conf,SufuKO cytotox,Wnt3a counter,VP16 Luc counter,NR2F2 inh conf
c1ccc(-c2csc3ncnc(NCC4COc5ccccc5O4)c23)cc1 (stereo unspecified),38.6,14.6,55.6,84.5*,65.2*,31.5,88.4*,45.0*,26.2*,15.9*,82.5*
Cc1cc(S(=O)(=O)NCc2ccncc2)c(C)cc1Br,25.6,11.3,41.8,66.5*,61.4*,20.0,62.4*,18.9,37.5*,7.3,56.0*
COc1ccc(-c2nsc3c(N4CCCCC4C)ncnc23)cc1 (stereo unspecified),88.6*,89.0*,85.9*,80.9*,96.9*,82.0*,91.3*,47.2*,105.3*,88.3*,103.7*
COc1cc(CNc2ccc(O)cc2)cc(Br)c1OCc1ccccc1F,27.1,12.0,7.7,2.3,/,/,/,/,/,/,/
O=C1c2cccc([N+](=O)[O-])c2C(=O)N1c1c[nH]c(=O)[nH]c1=O,13.0,6.6,1.3,-18.7,-14.9,-1.9,/,/,/,/,/
CC(C)c1ccc(-c2nc3ccccc3s2)cc1,86.6*,81.9*,81.5*,64.2*,89.1*,80.4*,82.2*,72.6*,105.9*,68.1*,98.5*
CC(Nc1ncnc2ccccc12)c1ccccc1 (stereo unspecified),20.1,9.7,45.2,63.1*,71.2*,13.3,72.9*,34.4*,41.0*,3.5,60.9*
Fc1ccc2[nH]c3c(NCc4ccccc4)ncnc3c2c1,15.8,25.0,31.1,60.4*,54.9*,31.2,68.3*,12.0,34.3*,1.5,37.5*
CC[C@H](CCCc1ccc(OC)cc1)CCC(=O)N(c1ccccc1)c1ccccc1,/,/,/,/,11.9,-28.7,/,/,/,/,/
O=C(Nc1ncc([N+](=O)[O-])s1)c1ccc2c(c1)OCO2,1.8,-9.2,-58.5,18.3,33.3,44.2,/,/,/,/,/
CCN(CC)c1nc(-c2ccccn2)nc(-c2ccccc2)c1C#N,32.3,13.5,45.4,62.9*,41.2*,23.6,25.0,12.0,10.2,0.6,10.8
COc1ccc(-n2c(-c3ccccc3)cc3c2CCCC3=O)cc1,2.2,-20.2,4.7,1.1,/,/,/,/,/,/,/
COC(=O)C1C(=O)C=C(Nc2ccc(F)cc2)CC1c1ccc(OC)cc1 (stereo unspecified),-28.6,-39.4,-43.0,-25.9,-10.6,-40.8,/,/,/,/,/
Cc1ccc(-n2c(SCC(=O)NN=Cc3ccc(-c4ccccc4)cc3)nnc2-c2ccccc2)cc1,/,/,/,/,0.6,-10.5,/,/,/,/,/
Cn1nc(C(C)(C)C)cc1C(=O)NCc1ccc2c(c1)OCO2,15.4,6.6,41.5,68.0*,59.9*,15.1,68.2*,30.2*,42.9*,-6.5,50.2*
CCCC(=O)NC(c1ccc2c(c1)OCO2)c1cc(Cl)c2cccnc2c1O (stereo unspecified),37.7,19.1,-11.8,31.6,/,/,/,/,/,/,/
CN(CC(=O)Nc1ccccc1Cl)C(=O)CN1C(=O)C2CC=CCC2C1=O (stereo unspecified),2.1,6.5,1.1,54.9,-5.6,-0.4,5.1,-1.4,10.2,/,/
Clc1ccccc1Cn1ccc2ccc(-c3ccc4ccn(Cc5ccccc5Cl)c4c3)cc21,/,/,/,/,-6.9,-10.3,/,/,/,/,/
CC1(C)CC(N2CCN(Cc3ccccc3)CC2)=CC(=[N+]2CCCCC2)C1,43.8,36.9,56.6,79.2*,52.5*,28.7,85.3*,33.9*,38.8*,5.5,35.6
Cc1nc2ccccc2n1Cc1ccc(Br)cc1,17.7,4.6,38.0,61.7*,57.6*,28.0,58.9*,27.6*,21.6,-11.8,49.9*
CCCC1=Nc2cc(C(=O)N3CCCC3)ccc2Sc2ccc(C)cc21,-4.2,-9.6,-12.4,52.5,14.1,-4.9,33.9,3.1,14.9,/,/
CCN1/C(=C/C=C/c2oc3ccc(-c4ccccc4)cc3[n+]2CC)Oc2ccc(-c3ccccc3)cc21,48.3,58.9,66.6,88.3*,83.8*,28.8,90.0*,34.9*,39.2*,39.7*,93.6*
COc1cccc(CN(C)C(=O)c2cccc(S(=O)(=O)N3CCN(c4ccc(F)cc4)CC3)c2)c1OC,17.2,7.5,5.7,51.2,58.5*,25.1,50.0*,32.5*,-11.9,-1.8,38.8*
CN(Cc1ccc(OC(F)F)cc1)C(=O)c1cccc(S(=O)(=O)N2CCN(Cc3ccccc3)CC2)c1,31.2,25.0,35.9,58.2*,55.3*,20.1,58.3*,21.9,2.8,-2.9,42.5*
CCOCCCNC(=O)c1cc(C)nn1-c1ccccc1,4.9,-12.2,16.2,3.3,10.9,-7.5,/,/,/,/,/
SMILES,SRC3 inh,SRC1 inh,NR5A2 inv ag,Gli-Sufu block,NR2F2 inh,NCOA2 inhibitor,Gli antag conf,SufuKO cytotox,Wnt3a counter,VP16 Luc counter,NR2F2 inh conf
C/C(=N/NC(=O)c1nnn(-c2nonc2N)c1-c1ccccc1)c1ccc2c(c1)OCO2,-7.7,3.1,2.9,51.1,-1.8,-36.6,24.3,1.6,4.2,/,/
CN(C)c1ccc(C=C2SC(=S)NC2=O)cc1,-93.4,-40.1,-14.8,-21.6,-20.8,-32.2,/,/,/,/,/
CC(=O)c1c(C)[nH]c(C(=O)OCC(=O)Nc2cccc(S(=O)(=O)N(C)C)c2)c1C,23.9,9.5,17.4,23.1,-11.0,12.0,/,/,/,/,/
CC1(C)CC(=O)C=C(C#CC2CC2)C1,/,/,/,/,7.6,-29.9,/,/,/,/,/
O=C(CSc1n[nH]c(=O)n1-c1ccccc1)N1CCOCC1,8.8,-7.2,0.2,53.0,9.1,-13.0,22.3,11.2,14.8,/,/
Cc1ccc(Cl)cc1S(=O)(=O)N1CCC(C(=O)NC2CCN(Cc3ccccc3)CC2)CC1,16.2,12.9,9.2,53.4,37.6*,15.6,24.1,7.4,-0.7,5.3,44.2*
Cc1cc(NS(=O)(=O)c2ccc(NC(=O)Cc3ccc(Cl)c(F)c3)cc2)no1,/,/,/,/,2.1,-8.4,/,/,/,/,/
CC1(C)CC(N2CCCC2)=CC(=[N+]2CCCCC2)C1,30.2,43.4,52.8,82.0*,55.8*,8.5,84.9*,32.6*,41.6*,8.1,44.6*
CCc1ccc(CN(C)C(=O)c2cc(COc3cccc4cnccc34)on2)cc1,33.7,14.5,37.3,64.8*,66.4*,17.7,61.7*,25.1*,-1.7,-7.2,57.5*
COCCCN1C(=O)[C@H](CC(=O)NCc2cccc3ccccc23)[C@]2(C(=O)OC)CCCCC=C12,/,/,/,/,3.0,11.4,/,/,/,/,/
O=C(C(=Cc1ccccc1)CN1CCCCC1)c1ccccc1,-7.6,18.4,77.3*,60.3*,51.6*,22.3,77.5*,12.7,68.9*,72.3*,95.2*
